Data as given in PubChem BioAssay AID1159580 (chemical genetic matrix, 2015).
Out of some 5,500 compounds screened, about 2,000 (36%) were called active. Roughly 18% stayed inconclusive and do not appear here. Rule as the data show it: active = normalized growth mostly below about 0.91 (no sharp cut-off); inconclusive = no clear call, values can overlap the other calls; inactive = mostly above about 0.92. This is one part of the list.

Test: chemical genetic growth profiling, strain panel (AID 1159580);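 also: tested at 20 µM; growth read once vehicle control cultures reached saturation at 30 °C; 1 = growth at the plate median or of vehicle wells; lower values mean less growth of the strain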
Conditions: growth OD

Measured: normalized growth

C[C@]12CC(=O)C3C(CC[C@@H]4C[C@H](O)CC[C@]34C)C1CC[C@]2(O)C(=O)CO (stereo not given in full)
inactive: S. cerevisiae deletion strains, locus YAL013W, strain DEP1, hits give low values 0.997 | S. cerevisiae deletion strains, locus YBR021W, strain FUR4, hits give low values 0.976 | S. cerevisiae deletion strains, locus YBR229C, strain ROT2, hits give low values 0.99 | S. cerevisiae deletion strains, locus YCL029C, strain bik1, hits give low values 1.01 | S. cerevisiae deletion strains, locus YDL035C, strain GPR1, hits give low values 0.996 | S. cerevisiae deletion strains, locus YDL074C, strain BRE1, hits give low values 0.978 | S. cerevisiae deletion strains, locus YDL101C, strain DUN1, hits give low values 0.996 | S. cerevisiae deletion strains, locus YDL185W, strain tfp1, hits give low values 0.977 | S. cerevisiae deletion strains, locus YDL192W, strain arf1, hits give low values 1 | S. cerevisiae deletion strains, locus YDR101C, strain arx1, hits give low values 0.978 | S. cerevisiae deletion strains, locus YDR150W, strain NUM1, hits give low values 0.994 | S. cerevisiae deletion strains, locus YDR162C, strain NBP2, hits give low values 1.02 | S. cerevisiae deletion strains, locus YDR318W, strain mcm21, hits give low values 1.01 | S. cerevisiae deletion strains, locus YDR388W, hits give low values 0.995 | S. cerevisiae deletion strains, locus YDR502C, strain sam2, hits give low values 1.01 | S. cerevisiae deletion strains, locus YEL061C, strain CIN8, hits give low values 0.995 | S. cerevisiae deletion strains, locus YER110C, hits give low values 0.986 | S. cerevisiae deletion strains, locus YER155C, strain BEM2, hits give low values 0.986 | S. cerevisiae deletion strains, locus YER167W, strain BCK2, hits give low values 0.992 | S. cerevisiae deletion strains, locus YGL078C, strain dbp3, hits give low values 0.983 | S. cerevisiae deletion strains, locus YGL086W, strain mad1, hits give low values 0.97 | S. cerevisiae deletion strains, locus YGL248W, strain PDE1, hits give low values 1.01 | S. cerevisiae deletion strains, locus YGR135W, strain pre9, hits give low values 1.03 | S. cerevisiae deletion strains, locus YGR252W, strain gcn5, hits give low values 1.06 | S. cerevisiae deletion strains, locus YHR030C, strain SLT2, hits give low values 0.991 | S. cerevisiae deletion strains, locus YHR079C, strain IRE1 (second series), hits give low values 0.992 | S. cerevisiae deletion strains, locus YHR094C, strain hxt1, hits give low values 0.986 | S. cerevisiae deletion strains, locus YHR129C, strain ARP1, hits give low values 0.992 | S. cerevisiae deletion strains, locus YHR200W, strain rpn10, hits give low values 1.02 | S. cerevisiae deletion strains, locus YIL066C, strain RNR3, hits give low values 0.998 | S. cerevisiae deletion strains, locus YIL073C, strain SPO22, hits give low values 1.03 | S. cerevisiae deletion strains, locus YIL125W, strain kgd1, hits give low values 0.997 | S. cerevisiae deletion strains, locus YIR030C, strain dcg1, hits give low values 0.991 | S. cerevisiae deletion strains, locus YJL095W, strain BCK1, hits give low values 1.04 | S. cerevisiae deletion strains, locus YJL134W, strain LCB3, hits give low values 0.992 | S. cerevisiae deletion strains, locus YJL168C, strain set2, hits give low values 0.994 | S. cerevisiae deletion strains, locus YJL187C, strain SWE1 (second series), hits give low values 1 | S. cerevisiae deletion strains, locus YJR043C, strain POL32, hits give low values 1 | S. cerevisiae deletion strains, locus YJR075W, strain HOC1, hits give low values 0.997 | S. cerevisiae deletion strains, locus YKL009W, strain mrt4, hits give low values 1.1 | S. cerevisiae deletion strains, locus YKL068W, hits give low values 0.994 | S. cerevisiae deletion strains, locus YKL085W, strain MDH1 (second series), hits give low values 1 | S. cerevisiae deletion strains, locus YKL085W, strain MDH1, hits give low values 1 | S. cerevisiae deletion strains, locus YKR001C, strain vps1, hits give low values 0.987 | S. cerevisiae deletion strains, locus YLR039C, strain RIC1, hits give low values 0.977 | S. cerevisiae deletion strains, locus YLR058C, strain SHM2, hits give low values 1.01 | S. cerevisiae deletion strains, locus YLR102C, strain apc9, hits give low values 0.997 | S. cerevisiae deletion strains, locus YLR262C, strain YPT6, hits give low values 1 | S. cerevisiae deletion strains, locus YLR268W, strain sec22, hits give low values 0.96 | S. cerevisiae deletion strains, locus YLR330W, strain CHS5, hits give low values 0.994 | S. cerevisiae deletion strains, locus YLR342W, strain FKS1 (second series), hits give low values 0.982 | S. cerevisiae deletion strains, locus YLR371W, strain rom2, hits give low values 0.993 | S. cerevisiae deletion strains, locus YLR418C, strain cdc73, hits give low values 1.01 | S. cerevisiae deletion strains, locus YML016C, strain PPZ1, hits give low values 0.991 | S. cerevisiae deletion strains, locus YML032C, strain rad52, hits give low values 1.04 | S. cerevisiae deletion strains, locus YML124C, strain tub3, hits give low values 0.998 | S. cerevisiae deletion strains, locus YMR078C, strain ctf18, hits give low values 0.989 | S. cerevisiae deletion strains, locus YMR223W, strain ubp8, hits give low values 1.02 | S. cerevisiae deletion strains, locus YMR263W, strain SAP30, hits give low values 1 | S. cerevisiae deletion strains, locus YMR307W, strain GAS1, hits give low values 1.07 | S. cerevisiae deletion strains, locus YNL067W, strain RPL9B, hits give low values 1.01 | S. cerevisiae deletion strains, locus YNL128W, strain TEP1, hits give low values 0.981 | S. cerevisiae deletion strains, locus YNL153C, strain GIM3, hits give low values 1.01 | S. cerevisiae deletion strains, locus YNL233W, strain BNI4, hits give low values 1.01 | S. cerevisiae deletion strains, locus YNL250W, strain rad50, hits give low values 0.991 | S. cerevisiae deletion strains, locus YNL271C, strain bni1, hits give low values 0.989 | S. cerevisiae deletion strains, locus YNL298W, strain CLA4, hits give low values 0.989 | S. cerevisiae deletion strains, locus YNL307C, strain MCK1, hits give low values 0.983 | S. cerevisiae deletion strains, locus YNL322C, strain KRE1, hits give low values 0.998 | S. cerevisiae deletion strains, locus YNR052C, strain pop2, hits give low values 0.991 | S. cerevisiae deletion strains, locus YOL012C, strain htz1 0.641 | S. cerevisiae deletion strains, locus YOL147C, strain pex11, hits give low values 0.986 | S. cerevisiae deletion strains, locus YOR061W, strain CKA2, hits give low values 0.995 | S. cerevisiae deletion strains, locus YOR069W, strain VPS5, hits give low values 0.988 | S. cerevisiae deletion strains, locus YOR136W, strain idh2, hits give low values 0.973 | S. cerevisiae deletion strains, locus YOR144C, strain elg1, hits give low values 0.993 | S. cerevisiae deletion strains, locus YOR184W, strain ser1, hits give low values 1.01 | S. cerevisiae deletion strains, locus YOR316C, strain cot1, hits give low values 0.993 | S. cerevisiae deletion strains, locus YPL055C, strain LGE1, hits give low values 1 | S. cerevisiae deletion strains, locus YPR119W, strain clb2, hits give low values 0.997 | S. cerevisiae deletion strains, locus YPR141C, strain kar3, hits give low values 0.992 | S. cerevisiae deletion strains, locus YPR163C, strain tif3, hits give low values 0.996 | S. cerevisiae deletion strains, locus YPR167C, strain met16, hits give low values 0.981 | S. cerevisiae deletion strains, strain wtn01, hits give low values 0.943 | S. cerevisiae strains, strain wild type, hits give low values 1
